The values below come from PubChem BioAssay (NCI).

The panel holds about 83,000 compounds, 20% with a hit somewhere; the sample as a whole holds those more often.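 Testing used 96-well plates and a 48-hour single-concentration exposure. Example: -40 means 40% of the starting cells died.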 The source made the active and inactive calls. Rule for the calls: active = growth percent below 10; inactive = the rest.

The first experiment deals with MDA-MB-435 melanoma. The experiment in a line: NCI-60 one-dose screen, 48 h (100 = growth as untreated, 0 = no growth, -100 = all killed). Conditions: 10 µM unless noted.
Turning to `CCCCCCC1(C)NCCO1` (stereo not drawn), the growth was 109% (inactive). For the compound `O=C(CCCCCCN1CC(=O)N2[C@H](c3cc(Br)cs3)c3[nH]c4ccccc4c3C[C@H]2C1=O)NO`, the growth was 22.6% (inactive).

In the case of `C=CCn1c(SCC(=O)Nc2ccc(C(=O)/C=C/c3cc4cc(OC)ccc4nc3Cl)cc2)nnc1-c1ccc(Br)cc1`, the growth is 91.1% (inactive).

For the compound `O=C(COc1ccc(-c2nc3ccccc3[nH]2)cc1)N=Nc1c(O)[nH]c2ccc(Cl)cc12`, the growth was 93.9% (inactive). Turning to `Cc1cc(=O)[nH]c2c(C#N)cnn12`, the growth was 104% (inactive). Turning to `O=C1Nc2ccc(I)cc2C1=O`, the growth was 103% (inactive). Consider `Fc1ccc(Nc2nc3nonc3nc2Nc2ccc(I)cc2)cc1`, for which the growth was 4.78% (active). In the case of `CN1CCN(Cc2ccc3c(NNC(=O)c4ccccc4)nc4cc(F)ccc4n23)CC1`, the growth was 28.1% (inactive).

Turning to `O=C(Nn1c2c(sc1=NCc1ccccc1)C(=O)c1ccccc1C2=O)c1cc2ccc1CCc1ccc(cc1)CC2`, the growth was -85.5% (active). Turning to `Cc1cc2c(O)c(-c3cccc(Cl)c3)c3sc(=O)oc3c2cc1C`, the growth was 28.9% (inactive).

Turning to `CC12CCC3c4ccccc4CCC3(CO1)C2` (stereo not drawn), the growth was 107% (inactive). In the case of `O=C(Cn1cc(CN2CCCCCC2)nn1)Nc1ccc2c(ccn2Cc2ccccc2)c1`, the growth was 96.6% (inactive).

Turning to `COc1cc(OC)cc(C2=C3CC[C@@H]4[C@H](CC[C@]5(C)C(=O)CC[C@@H]45)C3=CC3C(O)c4cccnc4N4C(=O)COC234)c1` (stereo partly drawn), the growth was 104% (inactive). On the same count and under the same terms, under `O=C(Cn1c(-c2ccc([N+](=O)[O-])cc2)nc2ccccc21)NNC(=O)c1cccnc1` stands 86.2% (inactive); under `CCNc1nc(-c2ccc(Cl)c(OC)c2)c(-c2ccnc(NCCCNS(=O)(=O)c3ccc(Cl)cc3)n2)s1`, 24.8% (inactive); under `COc1ccc2c(O)c(/C=C3\N=Nc4ccccc43)oc2c1C[C@@H]1CCNC[C@H]1F`, 68.3% (inactive). For the compound `CC(C)(C)[Si](C)(C)O[C@H]1C(=O)C=CN2CC=C[C@@H]12`, the growth is 102% [100 µM] (inactive). In the case of `CN1CCN(Cc2ccc(NC(=O)c3cncc(C#Cc4cnc(N)c5ccccc45)c3)cc2C(F)(F)F)CC1`, the growth was -88.7% (active). Same read-out and setting: under `CC(C)N1CN2C(=S)NC3C2N(C1)C(=S)N3C` (stereo not drawn) stands 104% (inactive). In the case of `COc1ccc(C(=O)Nc2cccc(C3CC(=O)c4c(cc(OC)c(OC)c4OC)O3)c2)cc1` (stereo not drawn), the growth is -47.3% (active). Regarding `O=c1oc2ccc([N+](=O)[O-])cc2cc1Br`, the growth is 104% (inactive). For `CCOC(=O)c1cc2c(=O)oc3ccccc3c2oc1=O`, the growth was 111% (inactive). On to `Clc1ccc(Sc2cnc(-c3ccccc3)o2)cc1`, for which the growth is 101% (inactive). Regarding `CN(C)c1ccc(/C=C/C(=O)c2ccc(-n3cc(CN4CCN(c5cc6c(cc5F)c(=O)c(C(=O)O)cn6C5CC5)CC4)nn3)cc2)cc1`, the growth is 64.7% (inactive).

Turning to `Oc1ccc(CCn2c(O)c(/C=C3\CN=c4ccccc4=N3)sc2=S)cc1`, the growth is 70.6% (inactive). As for `COC1C[C@H](O[C@@H]2C[C@H](O[C@@H]3C[C@H](O[C@@H]4C(=O)c5c(cc6cc(O[C@H]7C[C@@H](O[C@H]8C[C@@H](O)[C@H](O)C(C)O8)[C@H](O)C(C)O7)c(C)c(O)c6c5O)C[C@H]4C(OC)C(=O)[C@@H](O)[C@@H](C)O)OC(C)[C@H]3O)OC(C)[C@@H]2O)OC(C)[C@@H]1O` (stereo partly drawn), the growth is -62% (active). On to `C[C@H](NC(=O)[C@@H](C)N)[C@H](Oc1ccc2c(cnn2-c2ccc(F)cc2)c1)c1ccc2c(c1)OCCO2`, for which the growth is 45.4% (inactive).

On to `CCc1ccc(Oc2cn[nH]c2-c2ccc(OCCc3ccc(F)cc3)cc2O)cc1`, for which the growth is 91.6% (inactive).

Another experiment deals with SW-620 colon. The description is as above. The following applies: 10 µM unless noted.
For `Cc1ccc(-c2csc(NC(=O)CN3CCN(c4cc5c(cc4F)c(=O)c(C(=O)O)cn5C4CC4)CC3)n2)cc1`, the growth is 27.4% (inactive). As to `O=C(Nc1ccc(-c2nc(N3CCOCC3)c3cccn3n2)cc1)Nc1cccnc1`, the growth was 8.71% (active). Regarding `CC(=O)OC[C@]12CCC(C)(C)C[C@H]1[C@@]1(O)[C@H](O)C[C@@H]3[C@@]4(C)CCCNC(C)(C)[C@@H]4CC[C@@]3(C)[C@]1(C)CC2`, the growth is 109% (inactive).

Take `Cn1ccnc1C(=O)C(=O)Nc1ccc(CC(=O)Nc2ccccc2)cc1`: the growth was 102% (inactive).

As to `O=[N+]([O-])c1ccc(-c2nc(N3CCOCC3)c3c4c(sc3n2)CCCC4)cc1`, the growth is 95.1% (inactive). As for `O=C1/C(=C\c2cn(-c3ccccc3)nc2-c2ccc(-c3cccs3)cc2)CCc2ccccc21`, the growth is 41.9% (inactive). The same measure, in the same setting: for `Cc1ccc(-c2cc(-c3ccc(Cl)cc3)nc(NC(=O)c3cccnc3)n2)cc1` the value was 102% (inactive); for `C[C@@H]1CCC[C@H]1CC(N)C(=O)O` (stereo partly drawn), 102% (inactive); for `CSc1nnc(-c2cnn3c2NC(c2ccccc2)C3)n1-c1ccc(C(F)(F)F)cc1` (stereo not drawn), 50.9% (inactive). For `COc1ccccc1Nc1nc2c(s1)C1=CC[C@H]3[C@@H]4CC[C@H]([C@H](C)CCCC(C)C)[C@@]4(C)CC[C@@H]3[C@@]1(C)CC2`, the growth was 101% (inactive).

With `CCOC(=O)c1ccc2[nH]c(O)c(C(=Nc3ccc(N(C)C(=O)CN4CCN(C)CC4)cc3)c3ccccc3)c2c1`, the growth is -34.4% (active). For the compound `COc1ccc(-c2nnc(-c3ccc4c(c3)nc(-c3ccncc3)n4C3CCCCC3)o2)cc1`, the growth is 95.9% (inactive).

Consider `CCCCCCC1(C)NCCO1` (stereo not drawn), for which the growth is 106% (inactive). As to `O=C(CCCCCCN1CC(=O)N2[C@H](c3cc(Br)cs3)c3[nH]c4ccccc4c3C[C@H]2C1=O)NO`, the growth is 8.76% (active). `C=CCn1c(SCC(=O)Nc2ccc(C(=O)/C=C/c3cc4cc(OC)ccc4nc3Cl)cc2)nnc1-c1ccc(Br)cc1`: the growth was 92% (inactive).

With `O=C(COc1ccc(-c2nc3ccccc3[nH]2)cc1)N=Nc1c(O)[nH]c2ccc(Cl)cc12`, the growth was 40.6% (inactive). On the same count and under the same terms, under `Cc1cc(=O)[nH]c2c(C#N)cnn12` stands 92.4% (inactive); under `O=C1Nc2ccc(I)cc2C1=O`, 65.2% (inactive); under `Fc1ccc(Nc2nc3nonc3nc2Nc2ccc(I)cc2)cc1`, 11.2% (inactive). Take `CN1CCN(Cc2ccc3c(NNC(=O)c4ccccc4)nc4cc(F)ccc4n23)CC1`: the growth was 25.3% (inactive). On to `O=C(Nn1c2c(sc1=NCc1ccccc1)C(=O)c1ccccc1C2=O)c1cc2ccc1CCc1ccc(cc1)CC2`, for which the growth was 77.5% (inactive).

On to `Cc1cc2c(O)c(-c3cccc(Cl)c3)c3sc(=O)oc3c2cc1C`, for which the growth was 35% (inactive). For `CC12CCC3c4ccccc4CCC3(CO1)C2` (stereo not drawn), the growth is 106% (inactive).

For `O=C(Cn1cc(CN2CCCCCC2)nn1)Nc1ccc2c(ccn2Cc2ccccc2)c1`, the growth was 96.9% (inactive). Take `COc1cc(OC)cc(C2=C3CC[C@@H]4[C@H](CC[C@]5(C)C(=O)CC[C@@H]45)C3=CC3C(O)c4cccnc4N4C(=O)COC234)c1` (stereo partly drawn): the growth was 103% (inactive). Same read-out and setting: for `O=C(Cn1c(-c2ccc([N+](=O)[O-])cc2)nc2ccccc21)NNC(=O)c1cccnc1` the value was 103% (inactive); for `CCNc1nc(-c2ccc(Cl)c(OC)c2)c(-c2ccnc(NCCCNS(=O)(=O)c3ccc(Cl)cc3)n2)s1`, 80.9% (inactive). As to `COc1ccc2c(O)c(/C=C3\N=Nc4ccccc43)oc2c1C[C@@H]1CCNC[C@H]1F`, the growth is 6.01% (active). For the compound `CC(C)(C)[Si](C)(C)O[C@H]1C(=O)C=CN2CC=C[C@@H]12`, the growth was 104% [100 µM] (inactive).

Consider `CN1CCN(Cc2ccc(NC(=O)c3cncc(C#Cc4cnc(N)c5ccccc45)c3)cc2C(F)(F)F)CC1`, for which the growth was -73.4% (active).

For the compound `CC(C)N1CN2C(=S)NC3C2N(C1)C(=S)N3C` (stereo not drawn), the growth was 101% (inactive). Regarding `COc1ccc(C(=O)Nc2cccc(C3CC(=O)c4c(cc(OC)c(OC)c4OC)O3)c2)cc1` (stereo not drawn), the growth is 27.3% (inactive).

On to `O=c1oc2ccc([N+](=O)[O-])cc2cc1Br`, for which the growth was 98.1% (inactive). As for `CCOC(=O)c1cc2c(=O)oc3ccccc3c2oc1=O`, the growth is 105% (inactive).

Take `Clc1ccc(Sc2cnc(-c3ccccc3)o2)cc1`: the growth was 105% (inactive). Still for that read-out and setting: under `CN(C)c1ccc(/C=C/C(=O)c2ccc(-n3cc(CN4CCN(c5cc6c(cc5F)c(=O)c(C(=O)O)cn6C5CC5)CC4)nn3)cc2)cc1` stands 43.2% (inactive); under `Oc1ccc(CCn2c(O)c(/C=C3\CN=c4ccccc4=N3)sc2=S)cc1`, 67.4% (inactive); under `COC1C[C@H](O[C@@H]2C[C@H](O[C@@H]3C[C@H](O[C@@H]4C(=O)c5c(cc6cc(O[C@H]7C[C@@H](O[C@H]8C[C@@H](O)[C@H](O)C(C)O8)[C@H](O)C(C)O7)c(C)c(O)c6c5O)C[C@H]4C(OC)C(=O)[C@@H](O)[C@@H](C)O)OC(C)[C@H]3O)OC(C)[C@@H]2O)OC(C)[C@@H]1O` (stereo partly drawn), 9.73% (active). With `C[C@H](NC(=O)[C@@H](C)N)[C@H](Oc1ccc2c(cnn2-c2ccc(F)cc2)c1)c1ccc2c(c1)OCCO2`, the growth was 62% (inactive). With `CCc1ccc(Oc2cn[nH]c2-c2ccc(OCCc3ccc(F)cc3)cc2O)cc1`, the growth was 94.1% (inactive).
